Laboratory results taken from the supplement of paper PMC11732987, “Enantioselective OTUD7B fragment discovery through chemoproteomics screening and high-throughput optimisation” (Communications Chemistry, 2025).

Key:
Experiment in all cases: log2 ratio of Biotin-Ahx-Ub-VS probe labelling (compound/DMSO); higher = less target engagement, active = hit call of the paper (q ≤ 0.05, log2 ratio ≤ -1)
Conditions in all cases: treatment time: 3 h
[1] = compound: CN(Cc1cccc(Br)c1)C(=O)CCl
Method in brief: (§1)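 Compound at 50 or 200 µM, or DMSO, was applied for 3 h in triplicate to HEK293T lysate (495 µg per sample, Tris/CHAPS/IGEPAL buffer with protease inhibitors), after which Biotin-Ahx-Ub-VS was added at 0.5 µM final for 1 h. The labelled DUBs were pulled down with NeutrAvidin, digested with LysC and trypsin, and run by diaPASEF LC-MS/MS. Ratios are averaged base-two logs of compound over DMSO from median-normalised label-free quantities by unpaired t-test, counting only proteins with at least 2 unique peptides.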

[2] = compound: CN(Cc1cccc(OCc2ccccc2C)c1)C(=O)CCl
Method in brief: as §1

[3] = compound: CN(Cc1ccccc1)C(=O)CCl
Method in brief: as §1

[4] = compound: COc1ccc(CN(C)C(=O)CCl)cc1
Method in brief: as §1

[5] = compound: COc1cccc(CN(CCCc2ccccc2)C(=O)CCl)c1
Method in brief: as §1

[6] = compound: ClCC(=O)N1CCc2cc(Cl)c(Cl)cc2C1
Method in brief: as §1

[7] = compound: ClCC(=O)N1CCc2nc(ncc2C1)-c1ccccc1
Method in brief: as §1

[8] = compound: ClCC(=O)N1CCc2nocc2C1
Method in brief: as §1

[9] = compound: ClCC(=O)N1CCc2scc(Br)c2C1
Method in brief: as §1

[10] = compound: ClCC(=O)NC(C1CCCC1)c1cccs1
Method in brief: as §1

[11] = compound: ClCC(=O)NC1CCCc2ccccc12
Method in brief: as §1

[12] = compound: ClCC(=O)NC1CCOc2ccc(Cl)cc12
Method in brief: as §1

[13] = compound: ClCC(=O)NC1CCSc2ccccc12
Method in brief: as §1

[14] = compound: ClCC(=O)N[C@H]1CCCc2ccccc12
Method in brief: as §1

[15] = compound: Fc1ccc(N2CCN(c3nc4c(CN(C(CCl)=O)CC4)cn3)CC2)cc1.Cl.Cl
Method in brief: as §1

Measured: log2 ratio of Biotin-Ahx-Ub-VS probe labelling

USP22 (UniProt Q9UPT9)
Sequence of UniProt Q9UPT9 (Q9UPT9 whole entry): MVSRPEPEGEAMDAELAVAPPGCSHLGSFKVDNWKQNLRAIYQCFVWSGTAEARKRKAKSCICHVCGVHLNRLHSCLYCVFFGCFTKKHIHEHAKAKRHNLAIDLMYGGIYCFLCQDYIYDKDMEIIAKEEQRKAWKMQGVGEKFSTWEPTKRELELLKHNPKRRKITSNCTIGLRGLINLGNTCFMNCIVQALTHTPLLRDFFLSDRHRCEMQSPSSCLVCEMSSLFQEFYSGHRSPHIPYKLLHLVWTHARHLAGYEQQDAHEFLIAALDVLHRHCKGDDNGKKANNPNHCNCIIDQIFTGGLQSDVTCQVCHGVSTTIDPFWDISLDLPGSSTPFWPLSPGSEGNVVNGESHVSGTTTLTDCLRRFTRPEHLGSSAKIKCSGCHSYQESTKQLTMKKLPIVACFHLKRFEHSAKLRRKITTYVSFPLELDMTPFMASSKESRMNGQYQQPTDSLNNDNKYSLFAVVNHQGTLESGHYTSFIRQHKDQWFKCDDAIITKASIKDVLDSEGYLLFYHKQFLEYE
inactive: [1]; compound concentration: 50uM -0.105 | [1]; compound concentration: 200uM 0.476 | [2]; compound concentration: 50uM -0.278 | [2]; compound concentration: 200uM -0.429 | [3]; compound concentration: 50uM -0.208 | [3]; compound concentration: 200uM -0.176 | [4]; compound concentration: 50uM -0.0376 | [4]; compound concentration: 200uM -0.15 | [5]; compound concentration: 50uM -0.102 | [5]; compound concentration: 200uM -0.225 | [6]; compound concentration: 50uM -0.0223 | [6]; compound concentration: 200uM -0.226 | [7]; compound concentration: 50uM -0.0429 | [7]; compound concentration: 200uM -0.339 | [8]; compound concentration: 50uM 0.0391 | [8]; compound concentration: 200uM -0.233 | [9]; compound concentration: 50uM -0.0943 | [9]; compound concentration: 200uM -0.362 | [10]; compound concentration: 50uM -0.0796 | [10]; compound concentration: 200uM -0.154 | [11]; compound concentration: 50uM -0.085 | [11]; compound concentration: 200uM -0.0777 | [12]; compound concentration: 50uM -0.0691 | [12]; compound concentration: 200uM -0.277 | [13]; compound concentration: 50uM 0.136 | [13]; compound concentration: 200uM -0.123 | [14]; compound concentration: 50uM 0.101 | [14]; compound concentration: 200uM -0.302 | [15]; compound concentration: 50uM -0.16 | [15]; compound concentration: 200uM -0.168

OTUD4 (UniProt Q01804)
Sequence of UniProt Q01804 (Q01804 whole entry): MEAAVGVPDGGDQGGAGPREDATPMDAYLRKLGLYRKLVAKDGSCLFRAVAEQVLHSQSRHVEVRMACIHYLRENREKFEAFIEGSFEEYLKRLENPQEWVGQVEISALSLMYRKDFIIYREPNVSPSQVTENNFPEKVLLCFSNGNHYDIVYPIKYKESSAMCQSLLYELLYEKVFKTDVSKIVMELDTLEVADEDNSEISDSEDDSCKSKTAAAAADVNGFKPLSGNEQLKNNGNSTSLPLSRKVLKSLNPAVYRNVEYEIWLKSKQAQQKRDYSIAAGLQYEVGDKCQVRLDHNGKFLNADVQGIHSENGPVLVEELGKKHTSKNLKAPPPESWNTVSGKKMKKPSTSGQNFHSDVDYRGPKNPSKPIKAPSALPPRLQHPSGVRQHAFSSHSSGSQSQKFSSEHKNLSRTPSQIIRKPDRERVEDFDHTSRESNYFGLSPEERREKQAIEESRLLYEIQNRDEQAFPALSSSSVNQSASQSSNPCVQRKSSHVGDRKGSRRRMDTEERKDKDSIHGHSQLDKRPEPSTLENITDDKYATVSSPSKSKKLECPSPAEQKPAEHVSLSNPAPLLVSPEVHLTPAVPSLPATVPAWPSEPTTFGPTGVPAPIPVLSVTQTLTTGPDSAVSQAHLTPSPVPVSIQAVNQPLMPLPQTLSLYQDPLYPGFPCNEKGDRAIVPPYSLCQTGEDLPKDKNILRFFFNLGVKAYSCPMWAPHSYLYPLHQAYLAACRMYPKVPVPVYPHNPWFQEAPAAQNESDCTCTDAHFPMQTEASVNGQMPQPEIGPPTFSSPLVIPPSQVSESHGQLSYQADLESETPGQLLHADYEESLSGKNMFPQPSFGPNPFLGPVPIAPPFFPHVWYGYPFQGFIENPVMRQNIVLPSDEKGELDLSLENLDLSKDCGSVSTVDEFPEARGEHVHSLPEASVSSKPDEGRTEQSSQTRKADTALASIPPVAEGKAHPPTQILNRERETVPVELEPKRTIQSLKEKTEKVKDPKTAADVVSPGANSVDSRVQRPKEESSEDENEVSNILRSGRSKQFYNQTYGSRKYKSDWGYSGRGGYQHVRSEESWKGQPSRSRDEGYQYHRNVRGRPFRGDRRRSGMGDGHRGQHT
inactive: [1]; compound concentration: 50uM -0.0958 | [1]; compound concentration: 200uM -0.146 | [2]; compound concentration: 50uM -0.447 | [2]; compound concentration: 200uM -0.51 | [3]; compound concentration: 50uM -0.294 | [3]; compound concentration: 200uM -0.346 | [4]; compound concentration: 50uM -0.216 | [4]; compound concentration: 200uM -0.205 | [5]; compound concentration: 50uM -0.174 | [5]; compound concentration: 200uM -0.415 | [6]; compound concentration: 50uM 0.000974 | [6]; compound concentration: 200uM -0.823 | [7]; compound concentration: 50uM 0.0593 | [7]; compound concentration: 200uM -0.446 | [8]; compound concentration: 50uM -0.424 | [8]; compound concentration: 200uM -0.874 | [9]; compound concentration: 50uM -0.0278 | [9]; compound concentration: 200uM -0.809 | [10]; compound concentration: 50uM -0.284 | [10]; compound concentration: 200uM -0.721 | [12]; compound concentration: 50uM -0.449 | [15]; compound concentration: 50uM -0.0534 | [15]; compound concentration: 200uM -0.739
active: [11]; compound concentration: 50uM -1.22 | [11]; compound concentration: 200uM -1.53 | [12]; compound concentration: 200uM -1.11 | [13]; compound concentration: 50uM -1.2 | [13]; compound concentration: 200uM -1.84 | [14]; compound concentration: 50uM -1.48 | [14]; compound concentration: 200uM -1.79

OTUD6B (UniProt Q8N6M0)
Sequence of UniProt Q8N6M0 (Q8N6M0 whole entry): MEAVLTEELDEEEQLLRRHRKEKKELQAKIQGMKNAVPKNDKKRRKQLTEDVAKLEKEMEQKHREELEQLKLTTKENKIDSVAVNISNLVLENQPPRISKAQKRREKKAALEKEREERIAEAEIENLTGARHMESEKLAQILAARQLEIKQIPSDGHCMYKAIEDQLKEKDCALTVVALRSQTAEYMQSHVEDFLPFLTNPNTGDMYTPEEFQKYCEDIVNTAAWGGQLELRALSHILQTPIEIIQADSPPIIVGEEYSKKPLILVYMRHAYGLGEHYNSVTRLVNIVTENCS
active: [6]; compound concentration: 200uM -1.26 | [9]; compound concentration: 200uM -1.1 | [15]; compound concentration: 200uM -1.28
inactive: [1]; compound concentration: 50uM -0.133 | [1]; compound concentration: 200uM -0.53 | [2]; compound concentration: 50uM -0.59 | [2]; compound concentration: 200uM -0.817 | [3]; compound concentration: 50uM -0.257 | [3]; compound concentration: 200uM -0.515 | [4]; compound concentration: 50uM -0.181 | [4]; compound concentration: 200uM -0.334 | [5]; compound concentration: 50uM -0.28 | [5]; compound concentration: 200uM -0.784 | [6]; compound concentration: 50uM 0.0579 | [7]; compound concentration: 50uM 0.00143 | [7]; compound concentration: 200uM -0.718 | [8]; compound concentration: 50uM -0.255 | [8]; compound concentration: 200uM -0.521 | [9]; compound concentration: 50uM -0.125 | [10]; compound concentration: 50uM 0.0378 | [10]; compound concentration: 200uM -0.153 | [11]; compound concentration: 50uM -0.12 | [11]; compound concentration: 200uM -0.0737 | [12]; compound concentration: 50uM -0.248 | [12]; compound concentration: 200uM -0.361 | [13]; compound concentration: 50uM 0.0363 | [13]; compound concentration: 200uM -0.296 | [14]; compound concentration: 50uM -0.00611 | [14]; compound concentration: 200uM -0.364 | [15]; compound concentration: 50uM -0.105

VCPIP1 (UniProt Q96JH7)
Sequence of UniProt Q96JH7 (Q96JH7 whole entry): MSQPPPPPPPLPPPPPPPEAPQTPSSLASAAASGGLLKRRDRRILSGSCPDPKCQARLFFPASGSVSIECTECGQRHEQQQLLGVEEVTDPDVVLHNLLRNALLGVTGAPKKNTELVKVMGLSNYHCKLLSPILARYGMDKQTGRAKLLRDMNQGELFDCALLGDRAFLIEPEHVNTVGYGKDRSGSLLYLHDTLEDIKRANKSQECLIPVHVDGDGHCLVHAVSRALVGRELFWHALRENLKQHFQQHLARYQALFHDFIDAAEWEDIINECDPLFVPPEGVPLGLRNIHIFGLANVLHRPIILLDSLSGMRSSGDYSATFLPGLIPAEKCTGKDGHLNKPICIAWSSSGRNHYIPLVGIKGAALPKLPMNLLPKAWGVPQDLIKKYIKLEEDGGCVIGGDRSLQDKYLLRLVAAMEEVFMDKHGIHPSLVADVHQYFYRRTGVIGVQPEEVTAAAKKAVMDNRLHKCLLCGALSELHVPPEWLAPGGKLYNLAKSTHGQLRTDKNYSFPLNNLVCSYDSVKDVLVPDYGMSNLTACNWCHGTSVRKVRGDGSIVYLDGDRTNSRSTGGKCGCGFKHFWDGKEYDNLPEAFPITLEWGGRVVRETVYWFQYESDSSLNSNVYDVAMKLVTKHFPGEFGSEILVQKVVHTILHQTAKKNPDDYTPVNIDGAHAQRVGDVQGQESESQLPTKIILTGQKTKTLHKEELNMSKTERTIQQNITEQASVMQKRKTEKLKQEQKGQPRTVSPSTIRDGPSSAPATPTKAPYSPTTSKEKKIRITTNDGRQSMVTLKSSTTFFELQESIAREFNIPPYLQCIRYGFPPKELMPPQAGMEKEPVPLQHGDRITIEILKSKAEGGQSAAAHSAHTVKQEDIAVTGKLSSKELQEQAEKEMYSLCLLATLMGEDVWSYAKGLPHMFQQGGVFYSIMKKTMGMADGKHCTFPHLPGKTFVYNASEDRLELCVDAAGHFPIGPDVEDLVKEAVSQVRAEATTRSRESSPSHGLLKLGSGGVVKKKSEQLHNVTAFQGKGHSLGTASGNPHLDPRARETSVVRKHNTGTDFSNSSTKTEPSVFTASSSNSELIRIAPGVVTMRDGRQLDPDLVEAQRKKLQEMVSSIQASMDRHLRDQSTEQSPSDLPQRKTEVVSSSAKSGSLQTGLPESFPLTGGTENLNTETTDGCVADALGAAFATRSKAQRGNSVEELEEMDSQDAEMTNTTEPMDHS
active: [2]; compound concentration: 200uM -1.2 | [5]; compound concentration: 200uM -1.11 | [11]; compound concentration: 200uM -1.1 | [13]; compound concentration: 200uM -1.2
inactive: [1]; compound concentration: 50uM -0.446 | [1]; compound concentration: 200uM -0.887 | [2]; compound concentration: 50uM -0.755 | [3]; compound concentration: 50uM -0.563 | [3]; compound concentration: 200uM -0.709 | [4]; compound concentration: 50uM -0.548 | [4]; compound concentration: 200uM -0.854 | [5]; compound concentration: 50uM -0.299 | [6]; compound concentration: 50uM -0.374 | [6]; compound concentration: 200uM -0.407 | [7]; compound concentration: 50uM -0.105 | [7]; compound concentration: 200uM -0.284 | [8]; compound concentration: 50uM -0.319 | [8]; compound concentration: 200uM -0.484 | [9]; compound concentration: 50uM -0.213 | [9]; compound concentration: 200uM -0.677 | [10]; compound concentration: 50uM -0.515 | [10]; compound concentration: 200uM -0.426 | [11]; compound concentration: 50uM -0.592 | [12]; compound concentration: 50uM -0.668 | [12]; compound concentration: 200uM -0.836 | [13]; compound concentration: 50uM -0.427 | [14]; compound concentration: 50uM -0.287 | [14]; compound concentration: 200uM -0.962 | [15]; compound concentration: 50uM -0.145 | [15]; compound concentration: 200uM -0.737

USP4 (UniProt Q13107)
Sequence of UniProt Q13107 (Q13107 whole entry): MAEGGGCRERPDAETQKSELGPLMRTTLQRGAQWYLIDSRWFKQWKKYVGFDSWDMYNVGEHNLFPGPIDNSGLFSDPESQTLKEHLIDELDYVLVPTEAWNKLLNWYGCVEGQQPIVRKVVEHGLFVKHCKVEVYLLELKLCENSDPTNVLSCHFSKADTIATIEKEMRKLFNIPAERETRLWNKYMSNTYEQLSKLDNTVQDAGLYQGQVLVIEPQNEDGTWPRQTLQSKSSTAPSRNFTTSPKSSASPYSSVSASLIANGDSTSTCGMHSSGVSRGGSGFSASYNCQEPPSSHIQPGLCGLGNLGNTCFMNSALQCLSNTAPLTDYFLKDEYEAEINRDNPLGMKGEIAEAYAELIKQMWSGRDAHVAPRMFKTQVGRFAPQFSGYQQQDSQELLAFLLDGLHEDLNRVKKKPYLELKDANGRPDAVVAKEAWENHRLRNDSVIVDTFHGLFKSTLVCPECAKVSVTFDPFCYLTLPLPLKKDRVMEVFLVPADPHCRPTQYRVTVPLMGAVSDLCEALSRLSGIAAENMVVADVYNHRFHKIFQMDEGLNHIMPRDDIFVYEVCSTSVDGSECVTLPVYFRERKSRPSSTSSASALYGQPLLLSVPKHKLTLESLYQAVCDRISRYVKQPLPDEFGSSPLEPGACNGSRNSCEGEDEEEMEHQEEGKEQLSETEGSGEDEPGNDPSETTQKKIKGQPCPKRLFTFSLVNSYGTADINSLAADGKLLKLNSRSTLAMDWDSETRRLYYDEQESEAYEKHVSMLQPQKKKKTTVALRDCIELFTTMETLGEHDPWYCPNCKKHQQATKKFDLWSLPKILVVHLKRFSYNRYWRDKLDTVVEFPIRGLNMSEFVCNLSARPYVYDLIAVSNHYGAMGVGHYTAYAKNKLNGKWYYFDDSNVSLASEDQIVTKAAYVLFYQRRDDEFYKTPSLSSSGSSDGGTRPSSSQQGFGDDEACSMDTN
active: [2]; compound concentration: 200uM -1.72 | [6]; compound concentration: 200uM -1.88 | [7]; compound concentration: 200uM -1.65 | [10]; compound concentration: 50uM -1.38
inactive: [1]; compound concentration: 50uM -0.457 | [1]; compound concentration: 200uM 0.551 | [2]; compound concentration: 50uM 0.0716 | [3]; compound concentration: 50uM -0.596 | [3]; compound concentration: 200uM -0.256 | [4]; compound concentration: 50uM -0.643 | [4]; compound concentration: 200uM 0.475 | [5]; compound concentration: 50uM 0.418 | [5]; compound concentration: 200uM -0.294 | [6]; compound concentration: 50uM 0.245 | [7]; compound concentration: 50uM 0.281 | [8]; compound concentration: 50uM -0.605 | [8]; compound concentration: 200uM 0.447 | [9]; compound concentration: 50uM 0.067 | [9]; compound concentration: 200uM -0.445 | [10]; compound concentration: 200uM -0.493 | [11]; compound concentration: 50uM 0.337 | [11]; compound concentration: 200uM -0.155 | [12]; compound concentration: 50uM -0.21 | [12]; compound concentration: 200uM 0.596 | [13]; compound concentration: 50uM -0.0317 | [13]; compound concentration: 200uM -0.104 | [14]; compound concentration: 50uM -0.54 | [14]; compound concentration: 200uM -0.195 | [15]; compound concentration: 50uM -0.32 | [15]; compound concentration: 200uM 0.659

EIF3F (UniProt O00303)
Sequence of UniProt O00303 (O00303 whole entry): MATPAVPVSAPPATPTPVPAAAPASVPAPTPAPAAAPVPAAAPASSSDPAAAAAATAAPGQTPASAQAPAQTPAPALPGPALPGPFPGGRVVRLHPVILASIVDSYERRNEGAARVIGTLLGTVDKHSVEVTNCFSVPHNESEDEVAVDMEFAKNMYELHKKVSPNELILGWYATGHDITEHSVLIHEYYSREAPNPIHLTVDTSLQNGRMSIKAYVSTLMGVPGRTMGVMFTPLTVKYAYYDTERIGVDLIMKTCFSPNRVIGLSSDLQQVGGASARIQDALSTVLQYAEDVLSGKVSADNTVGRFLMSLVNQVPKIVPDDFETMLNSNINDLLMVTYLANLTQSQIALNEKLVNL
inactive: [1]; compound concentration: 50uM -0.146 | [1]; compound concentration: 200uM -0.0144 | [2]; compound concentration: 50uM -0.201 | [2]; compound concentration: 200uM 0.0399 | [3]; compound concentration: 50uM 0.12 | [3]; compound concentration: 200uM 0.117 | [4]; compound concentration: 50uM -0.317 | [4]; compound concentration: 200uM -0.0894 | [5]; compound concentration: 50uM -0.0548 | [5]; compound concentration: 200uM -0.0324 | [6]; compound concentration: 50uM -0.117 | [6]; compound concentration: 200uM -0.406 | [7]; compound concentration: 50uM -0.18 | [7]; compound concentration: 200uM 0.268 | [8]; compound concentration: 50uM -0.16 | [8]; compound concentration: 200uM 0.0551 | [9]; compound concentration: 50uM -0.352 | [9]; compound concentration: 200uM -0.162 | [10]; compound concentration: 50uM 0.0245 | [10]; compound concentration: 200uM -0.0374 | [11]; compound concentration: 50uM -0.228 | [11]; compound concentration: 200uM 0.0219 | [12]; compound concentration: 50uM -0.17 | [12]; compound concentration: 200uM 0.0998 | [13]; compound concentration: 50uM -0.0176 | [13]; compound concentration: 200uM 0.00311 | [14]; compound concentration: 50uM -0.292 | [14]; compound concentration: 200uM 0.0431 | [15]; compound concentration: 50uM 0.028 | [15]; compound concentration: 200uM 0.0109
